From PubChem BioAssay AID1159580 (chemical genetic matrix, 2015)
Several values for one entry are separate records, joined by “and”; a condition that tells them apart may be missing. Equal entries are not always repeated. Out of some 5,500 compounds screened, about 2,000 (36%) were called active. Not shown: some 18% with an inconclusive outcome. No stated cut-off is given here; in the data, active means normalized growth mostly below about 0.91 (no sharp cut-off); inconclusive means no clear call, values can overlap the other calls; inactive means mostly above about 0.92. The list shows a part of the results.

Test: chemical genetic growth profiling, strain panel (AID 1159580);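 further: tested at 20 µM; growth read once vehicle control cultures reached saturation at 30 °C; 1 = growth at the plate median or of vehicle wells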
Conditions: S. cerevisiae deletion strains, growth OD

Measured: normalized growth

CCCCCCCCCCCCCCCC[n+]1ccccc1
active: locus YAL013W, strain DEP1, stronger effect = lower value 0.0574 | locus YAL021C, strain ccr4, stronger effect = lower value 0.0611 | locus YAL026C, strain drs2, stronger effect = lower value 0.0581 | locus YAL030W, strain snc1, stronger effect = lower value 0.0525 | locus YBL061C, strain skt5, stronger effect = lower value 0.0581 | locus YBR009C, strain hhf1, stronger effect = lower value 0.0558 | locus YBR021W, strain FUR4, stronger effect = lower value 0.0963 | locus YBR023C, strain chs3, stronger effect = lower value 0.0594 | locus YBR171W, strain sec66, stronger effect = lower value 0.0739 | locus YBR229C, strain ROT2, stronger effect = lower value 0.0303 | locus YBR231C, strain swc5, stronger effect = lower value 0.0577 | locus YBR279W, strain paf1, stronger effect = lower value 0.0555 | locus YCL011C, strain gbp2, stronger effect = lower value 0.053 | locus YCL016C, strain dcc1, stronger effect = lower value 0.0599 | locus YCL029C, strain bik1, stronger effect = lower value 0.058 | locus YCL061C, strain MRC1, stronger effect = lower value 0.0607 | locus YCL069W, strain vba3, stronger effect = lower value 0.0581 | locus YCR088W, strain abp1, stronger effect = lower value 0.0584 | locus YDL005C, strain med2, stronger effect = lower value 0.0695 | locus YDL035C, strain GPR1, stronger effect = lower value 0.0498 | locus YDL040C, strain nat1, stronger effect = lower value 0.0541 | locus YDL074C, strain BRE1, stronger effect = lower value 0.0827 | locus YDL101C, strain DUN1, stronger effect = lower value 0.0526 | locus YDL134C, strain PPH21, stronger effect = lower value 0.0538 | locus YDL185W, strain tfp1, stronger effect = lower value 0.0538 | locus YDL192W, strain arf1, stronger effect = lower value 0.0595 | locus YDR001C, strain nth1, stronger effect = lower value 0.0571 | locus YDR069C, strain doa4, stronger effect = lower value 0.0582 | locus YDR101C, strain arx1, stronger effect = lower value 0.0554 | locus YDR137W, strain rgp1, stronger effect = lower value 0.0947 | locus YDR150W, strain NUM1, stronger effect = lower value 0.0551 | locus YDR159W, strain sac3, stronger effect = lower value 0.0818 | locus YDR162C, strain NBP2, stronger effect = lower value 0.047 | locus YDR195W, strain ref2 0.109 | locus YDR297W, strain sur2, stronger effect = lower value 0.0517 | locus YDR318W, strain mcm21, stronger effect = lower value 0.0596 | locus YDR334W, strain swr1, stronger effect = lower value 0.061 | locus YDR335W, strain msn5, stronger effect = lower value 0.0563 | locus YDR388W, stronger effect = lower value 0.0552 | locus YDR392W, strain spt3, stronger effect = lower value 0.068 | locus YDR502C, strain sam2, stronger effect = lower value 0.0615 | locus YEL003W, strain gim4, stronger effect = lower value 0.0501 | locus YEL037C, strain rad23, stronger effect = lower value 0.0542 | locus YEL061C, strain CIN8 (second series), stronger effect = lower value 0.0582 | locus YEL061C, strain CIN8, stronger effect = lower value 0.0502 | locus YER015W, strain faa2, stronger effect = lower value 0.0581 | locus YER016W, strain bim1, stronger effect = lower value 0.0593 | locus YER110C, stronger effect = lower value 0.0712 | locus YER111C, strain swi4, stronger effect = lower value 0.0669 | locus YER155C, strain BEM2 (second series), stronger effect = lower value 0.0821 | locus YER155C, strain BEM2, stronger effect = lower value 0.0622 | locus YER167W, strain BCK2, stronger effect = lower value 0.0514 | locus YFR010W, strain ubp6, stronger effect = lower value 0.0662 | locus YGL078C, strain dbp3, stronger effect = lower value 0.0557 | locus YGL086W, strain mad1, stronger effect = lower value 0.0563 | locus YGL167C, strain pmr1, stronger effect = lower value 0.0673 | locus YGL173C, strain kem1, stronger effect = lower value 0.0629 | locus YGL227W, strain vid30, stronger effect = lower value 0.062 | locus YGL240W, strain doc1, stronger effect = lower value 0.0671 | locus YGL248W, strain PDE1, stronger effect = lower value 0.0451 | locus YGL253W, strain hxk2, stronger effect = lower value 0.0516 | locus YGR135W, strain pre9, stronger effect = lower value 0.0612 | locus YGR252W, strain gcn5, stronger effect = lower value 0.17 | locus YHR013C, strain ard1, stronger effect = lower value 0.0961 | locus YHR027C, strain rpn1, stronger effect = lower value 0.0594 | locus YHR030C, strain SLT2, stronger effect = lower value 0.0512 and 0.0945 | locus YHR079C, strain IRE1 (second series), stronger effect = lower value 0.0605 | locus YHR079C, strain IRE1, stronger effect = lower value 0.11 | locus YHR094C, strain hxt1, stronger effect = lower value 0.0564 | locus YHR129C, strain ARP1, stronger effect = lower value 0.0537 | locus YHR142W, strain chs7, stronger effect = lower value 0.0693 | locus YHR200W, strain rpn10, stronger effect = lower value 0.0581 | locus YIL066C, strain RNR3, stronger effect = lower value 0.0411 | locus YIL073C, strain SPO22, stronger effect = lower value 0.106 | locus YIL125W, strain kgd1, stronger effect = lower value 0.0545 | locus YIR030C, strain dcg1, stronger effect = lower value 0.0571 | locus YJL092W, strain hpr5, stronger effect = lower value 0.0574 | locus YJL095W, strain BCK1 (second series), stronger effect = lower value 0.0528 | locus YJL095W, strain BCK1, stronger effect = lower value 0.0624 and 0.0966 | locus YJL115W, strain asf1, stronger effect = lower value 0.0684 | locus YJL129C, strain trk1, stronger effect = lower value 0.0768 | locus YJL134W, strain LCB3, stronger effect = lower value 0.047 | locus YJL154C, strain vps35, stronger effect = lower value 0.057 | locus YJL164C, strain tpk1, stronger effect = lower value 0.0549 | locus YJL166W, strain qcr8, stronger effect = lower value 0.0563 | locus YJL168C, strain set2, stronger effect = lower value 0.0564 | locus YJL187C, strain SWE1 (second series), stronger effect = lower value 0.0398 | locus YJL187C, strain SWE1, stronger effect = lower value 0.0529 | locus YJR043C, strain POL32, stronger effect = lower value 0.0648 | locus YJR066W, strain TOR1, stronger effect = lower value -0.000212 | locus YKL009W, strain mrt4, stronger effect = lower value 0.0643 | locus YKL068W, stronger effect = lower value 0.0564 | locus YKL085W, strain MDH1 (second series), stronger effect = lower value 0.0485 | locus YKL085W, strain MDH1, stronger effect = lower value 0.0485 | locus YKL160W, strain elf1, stronger effect = lower value 0.058 | locus YKR001C, strain vps1, stronger effect = lower value 0.0609 | locus YKR026C, strain gcn3, stronger effect = lower value 0.058 | locus YKR091W, strain srl3, stronger effect = lower value 0.0563 | locus YLL001W, strain dnm1, stronger effect = lower value 0.0595 | locus YLL026W, stronger effect = lower value 0.0533 | locus YLL041C, strain sdh2, stronger effect = lower value 0.0527 | locus YLR027C, strain aat2, stronger effect = lower value 0.0516 | locus YLR039C, strain RIC1, stronger effect = lower value 0.101 | locus YLR058C, strain SHM2, stronger effect = lower value 0.0432 | locus YLR102C, strain apc9, stronger effect = lower value 0.058 | locus YLR113W, strain HOG1, stronger effect = lower value 0.126 | locus YLR221C, strain rsa3, stronger effect = lower value 0.0565 | locus YLR258W, strain gsy2, stronger effect = lower value 0.0549 | locus YLR262C, strain YPT6 (second series), stronger effect = lower value 0.0739 | locus YLR262C, strain YPT6, stronger effect = lower value 0.0999 | locus YLR268W, strain sec22, stronger effect = lower value 0.0648 | locus YLR320W, strain mms22, stronger effect = lower value 0.0701 | locus YLR330W, strain CHS5, stronger effect = lower value 0.0543 | locus YLR342W, strain FKS1 (second series), stronger effect = lower value 0.0596 | locus YLR342W, strain FKS1, stronger effect = lower value 0.0608 | locus YLR357W, strain rsc2, stronger effect = lower value 0.119 | locus YLR370C, strain arc18, stronger effect = lower value 0.0588 | locus YLR371W, strain rom2, stronger effect = lower value 0.0606 | locus YLR384C, strain iki3, stronger effect = lower value 0.0569 | locus YLR418C, strain cdc73, stronger effect = lower value 0.0923 | locus YML016C, strain PPZ1, stronger effect = lower value 0.0531 | locus YML032C, strain rad52, stronger effect = lower value 0.0676 | locus YML120C, strain ndi1, stronger effect = lower value 0.0532 | locus YML124C, strain tub3, stronger effect = lower value 0.0589 | locus YMR058W, strain fet3, stronger effect = lower value 0.0569 | locus YMR078C, strain ctf18, stronger effect = lower value 0.0681 | locus YMR125W, strain sto1, stronger effect = lower value 0.0655 | locus YMR129W, stronger effect = lower value 0.0538 | locus YMR205C, strain PFK2, stronger effect = lower value 0.0777 | locus YMR223W, strain ubp8, stronger effect = lower value 0.061 | locus YMR231W, strain pep5, stronger effect = lower value 0.0645 | locus YMR307W, strain GAS1, stronger effect = lower value 0.134 | locus YNL067W, strain RPL9B, stronger effect = lower value 0.0493 | locus YNL071W, strain lat1, stronger effect = lower value 0.0582 | locus YNL153C, strain GIM3, stronger effect = lower value 0.0537 | locus YNL183C, strain NPR1, stronger effect = lower value -0.00168 | locus YNL209W, strain ssb2, stronger effect = lower value 0.0552 | locus YNL233W, strain BNI4, stronger effect = lower value 0.0562 | locus YNL248C, strain rpa49, stronger effect = lower value 0.0711 | locus YNL250W, strain rad50, stronger effect = lower value 0.0768 | locus YNL271C, strain bni1, stronger effect = lower value 0.0589 | locus YNL298W, strain CLA4, stronger effect = lower value 0.0577 | locus YNL307C, strain MCK1, stronger effect = lower value 0.0655 | locus YNL322C, strain KRE1 (second series), stronger effect = lower value 0.06 | locus YNL322C, strain KRE1, stronger effect = lower value 0.048 | locus YNR049C, strain mso1, stronger effect = lower value 0.0552 | locus YNR052C, strain pop2, stronger effect = lower value 0.0583 | locus YOL147C, strain pex11, stronger effect = lower value 0.0569 | locus YOR001W, strain rrp6, stronger effect = lower value 0.0649 | locus YOR061W, strain CKA2, stronger effect = lower value 0.0309 | locus YOR069W, strain VPS5, stronger effect = lower value 0.0516 | locus YOR070C, strain gyp1, stronger effect = lower value 0.0562 | locus YOR080W, strain dia2, stronger effect = lower value 0.0607 | locus YOR083W, strain WHI5, stronger effect = lower value 0.0593 | locus YOR106W, strain vam3, stronger effect = lower value 0.0617 | locus YOR136W, strain idh2, stronger effect = lower value 0.0704 | locus YOR144C, strain elg1, stronger effect = lower value 0.0544 | locus YOR184W, strain ser1, stronger effect = lower value 0.0674 | locus YOR231W, strain MKK1, stronger effect = lower value 0.0972 | locus YOR265W, strain rbl2, stronger effect = lower value 0.0533 | locus YOR270C, strain vph1, stronger effect = lower value 0.0863 | locus YOR290C, strain snf2, stronger effect = lower value 0.0573 | locus YOR316C, strain cot1, stronger effect = lower value 0.0567 | locus YPL051W, strain arl3, stronger effect = lower value 0.06 | locus YPL055C, strain LGE1, stronger effect = lower value 0.0709 | locus YPL078C, strain atp4, stronger effect = lower value 0.0604 | locus YPL106C, strain sse1, stronger effect = lower value 0.0881 | locus YPL240C, strain hsp82, stronger effect = lower value 0.0535 | locus YPL241C, strain CIN2, stronger effect = lower value 0.0502 | locus YPL256C, strain CLN2, stronger effect = lower value 0.113 | locus YPR119W, strain clb2, stronger effect = lower value 0.0599 | locus YPR141C, strain kar3, stronger effect = lower value 0.0617 | locus YPR163C, strain tif3, stronger effect = lower value 0.0683 | locus YPR167C, strain met16, stronger effect = lower value 0.06 | strain wtn01, stronger effect = lower value 0.061
